# Assay outcomes deposited in PubChem BioAssay by National Center for Advancing Translational Sciences (NCATS).
# KDM4E inh: inhibitors of human JMJD2E histone demethylase | B2RXH2 | JMJD2E catalytic domain, FDH-coupled NADH fluorescence (FDH is formaldehyde dehydrogenase) | Potency, µM (top dose mostly 57.1 µM), for the others: at the top dose activity change, negative = inhibition, usual class: inhibitors | 230,000 compounds, 1.6% hits; active means well fitted inhibition curve with a large enough effect, not every such curve was filed as active; inconclusive means small, poorly fitted or top-dose-only effect, or another doubt; inactive means no such curve, though single readings can be large or run the other way;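 further: potency means the concentration at half of the fitted maximal effect; 0% = wells with enzyme and -100% = buffer wells without enzyme; nearly all actives have a fitted effect of over 50% in size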
# Target sequence (B2RXH2 1-337 limits assumed): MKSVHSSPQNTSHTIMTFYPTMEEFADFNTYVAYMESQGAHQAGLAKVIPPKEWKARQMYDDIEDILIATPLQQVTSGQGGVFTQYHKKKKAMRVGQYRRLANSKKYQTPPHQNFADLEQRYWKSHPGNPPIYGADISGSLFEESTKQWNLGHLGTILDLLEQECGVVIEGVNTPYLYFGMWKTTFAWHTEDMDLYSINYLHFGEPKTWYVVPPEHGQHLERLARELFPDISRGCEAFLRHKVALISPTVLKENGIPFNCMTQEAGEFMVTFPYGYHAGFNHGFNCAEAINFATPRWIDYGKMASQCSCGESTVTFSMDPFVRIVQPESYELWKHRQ
# Tau fibril ThT: inhibitors of human tau fibril formation, thioflavin T binding. 270,000 compounds, 2.1% hits. recombinant tau K18 P301L, heparin-induced fibrillization, ThT fluorescence. Potency, µM (top dose mostly 57.4 µM), inactives show at the top dose activity, negative = inhibition, actives largely listed as inhibitors. AID 1460; further: potency means the concentration at half of the fitted maximal effect; nearly all actives have a fitted effect of over 55% in size
# Target sequence (P10636 561-689 P618L limits assumed): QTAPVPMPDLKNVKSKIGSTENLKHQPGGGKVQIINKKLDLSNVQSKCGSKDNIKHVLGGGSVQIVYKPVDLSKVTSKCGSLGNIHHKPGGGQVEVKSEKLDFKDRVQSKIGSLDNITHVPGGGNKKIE
#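 ThT emission at 510 nm, taken 1 hr after adding 30 uM dye, quantifies aggregates formed when 20 uM heparin acts on human tau K18 P301L for 6 hr at 37 C.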
# Tau fibril FP: blocks human tau fibril formation measured by polarization. P10636. K18 P301L tau heparin fibrillization, Alexa594 FP, 6 h. Potency, µM (highest dose often 57.7 µM), inactives show at the top dose activity, negative = inhibition, actives largely listed as inhibitors. 280,000 compounds, 0.39% hits. AID 1468; further: potency means the concentration at half of the fitted maximal effect; nearly all actives have a fitted effect of over 55% in size
#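 Human K18 P301L fragment (15 uM unlabeled plus 0.24 uM Alexa 594-labeled) in 100 mM sodium acetate pH 7 with compound, aggregation induced by 20 uM heparin for 6 hr at 37 C. ThT (30 uM) added for 1 hr, then Alexa 594 FP read.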
# Tau fluor counter: counter-screen for tau fibril formation inhibitors. tau K18 P301L Alexa594 fluorescence, heparin fibrillization. Potency, µM (titrated, usually from 57.7 µM), for inactives: top-dose activity change, negative = decrease. 280,000 compounds, 0.93% hits. AID 1463; further: potency means the concentration at half of the fitted maximal effect; nearly all actives have a fitted effect of over 55% in size
#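 Human tau K18 P301L (15 uM unlabeled, 0.24 uM Alexa 594-labeled) in 100 mM sodium acetate pH 7 with 20 uM heparin, 6 hr at 37 C. ThT 30 uM added, 1 hr ambient; Alexa 594 FP and total fluorescence read at 555/632 nm.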
# Coupling enz: counter-screen for Giardia aldolase inhibitors: coupling enzyme system. 290,000 compounds, 0.67% hits. coupling enzyme system counterscreen, AmpLite Red fluorescence. activity change, negative = inhibition, % at 58.2 µM, hits read low; in the data active means activity change below about -30%
#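 Activity here indicates interference with the coupling reaction, not aldolase inhibition. Compounds at 57.5 uM final met coupling enzymes for 10 min at RT; substrate and AmpLite Red detection followed, with a 525/598 nm fluorescence read after 20 min.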
# * = called active by the depositor; u = inconclusive; x = no result shown; [ ] = dose if it differs, or a comment. In the library only some 3% were active in any assay of this set; here they are far more common. Unless noted, the call rests on the fitted dose curve; in most records, active means well fitted curve in the direction sought with a large enough effect; inconclusive means small, poorly fitted or top-dose-only effect, or another doubt; inactive means no such curve, though single readings can be large; an effect the other way counts as inactive or inconclusive. Unless noted, on the % scale 0 is the no-effect control and ±100 the full control effect.
SMILES,KDM4E inh,Tau fibril ThT,Tau fibril FP,Tau fluor counter,Coupling enz
COc1ccc(-c2cn3cc([N+](=O)[O-])ccc3n2)cc1OC,-15%,4.5µM*,7%,-22%,-4
Cc1ccc(CNC(=O)CSc2nc3c(sc4ccccc43)c(=O)n2CCCOC(C)C)cc1,x,1%,-14%,-7%,x
CCCCCn1c(NC(=O)c2ccco2)c(S(=O)(=O)c2ccc(C)cc2)c2nc3ccccc3nc21,u,u,-9%,u,-15
CCOc1ccc(OCC)c(NC(=O)Nc2ccc3c(c2)N(C)C(=O)CS3)c1,-4%,-18%,5%,8.9µM*[quencher],-5
Cc1ccc(C)c(CSc2nnc(C)n3c2cc2sccc23)c1,x,u,-7%,-27%,x
Cc1ccc(O)c(-c2cc3ccccc3[nH]2)c1,u,13µM*,11%,16µM*[quencher],1
COc1ccc(C2C(C(=O)Nc3ccccc3OC)=C(C)Nc3c(C(=O)Nc4ccccc4)cnn32)c(OC)c1 (configuration not stated),x,-3%,u,-30%,x
COc1ccc(N2C(=O)/C(=C/c3cccs3)NC2=S)cc1,0%,22µM*,u,-25%,2
O=C1Nc2ccccc2/C1=C\C(=O)c1ccccc1,x,x,x,x,1
Cc1cc(C)[n+]2[nH]c(N)c(N=Nc3ccccc3)c2n1,-9%,16µM*,4%,-21%,-2
CC#CCN1c2ccccc2[C@]23C[C@@H](C(=O)OC)N(S(=O)(=O)c4ccc(C(F)(F)F)cc4)C2=NC(C(=O)OC)=C(C(=O)OC)[C@H]13,8%[11.4 µM],1%[11.5 µM],-5%[11.6 µM],-3%[11.6 µM],-2
CCCOC(=O)c1ccc(Oc2cn[nH]c2-c2ccc(OC)cc2O)cc1,-2%,u,u,11µM*[quencher],-4
O=c1cc2oc3cc(O)c(O)cc3c(-c3ccccc3O)c-2cc1O,14µM*,2.5µM*,13µM*,u,-24
Cc1cc(=O)c2cc(C(=O)Nc3ccc(C)c(C)c3)ccc2[nH]1,x,6%,-3%,3%,x
COc1ccc(-c2cc(C(=O)Nc3sc4c(c3C(N)=O)CCC(C)C4)no2)cc1 (configuration not stated),x,u,-12%,-10%,x
CCCCn1c(NC(=O)c2ccco2)c(S(=O)(=O)c2ccc(C)cc2)c2nc3ccccc3nc21,u,16µM*,u,u,-25
Cc1ccc(-n2c(C)cc(-c3csc(N)n3)c2C)cc1,1%,u,-3%,-24%,0
C=C(C)COc1ccc(-c2[nH]ncc2Oc2ccccc2OC)c(O)c1,u,u,u,14µM*[quencher],-2
CCOC(=O)c1c(C)oc2c1c(CN1CCN(CCO)CC1)c(O)c1ccccc12,u,u,u,u,-25
CCOC(=O)c1c(/N=C/c2cc(OC)cc([N+](=O)[O-])c2O)sc(C)c1C,-5%,8.9µM*,u,u,-3
Clc1ccc(-c2csc(N/N=C/c3ccc4c(c3)OCO4)n2)cc1,u,8.9µM*,-2%,11µM*[quencher],-3
Cc1ccc(S(=O)(=O)NCC(=O)N/N=C/c2ccccc2O)cc1,25µM*,-6%,-12%,-21%,-7
CCOC(=O)/C(=N\Nc1ccccc1Cl)N1CCN(C)CC1,8%,-1%,7%,1%,3
Cc1ccc(C(=O)O/N=C\c2ccc(N3CCOCC3)c([N+](=O)[O-])c2)cc1,1%,u,-6%,-16%,0
CCOC(=O)/C(=C/c1ccc(N2CCC(c3ccccc3)=N2)cc1)C(C)=O,8%,u,-13%,16µM*[quencher],-1
SMILES,KDM4E inh,Tau fibril ThT,Tau fibril FP,Tau fluor counter,Coupling enz
CCC(CC)c1nn2c(=O)cc(COc3ccc(NC(=O)c4ccccc4Cl)cc3)nc2s1,x,u,-5%,-11%,x
CC1CCCN(C2=C(Cl)C(=O)N(c3cccc(Cl)c3)C2=O)C1 (configuration not stated),-17%,14µM*,18µM*,u,12
CCCCN1C(=O)C(O)(c2c[nH]c3ccccc23)c2cc(Br)ccc21 (configuration not stated),x,-11%,-1%,u,x
O=C1c2ccccc2C(=O)c2c1cccc2N1CCCC1,3%,14µM*,u,u,-20
Clc1cccc(C2Nc3cccc4cccc(c34)N2)c1,x,x,x,x,-4
CSC1=NSC2=NC(=O)/C(=C/c3coc4ccc(O)cc4c3=O)C(=N)N12,u,22µM*,-5%,u,-1
CC1(OC(=O)c2cccs2)C(=O)C=C2C=C(c3ccsc3)OC=C2C1=O (configuration not stated),-3%,-2%,u,-4%,1
CCOC(=O)c1cc(NC(=O)Nc2ccc(Br)cc2)c(C)nc1C,4%,11%,18µM*,u,0
Cc1ccccc1Nc1c(-c2ccc(O)cc2)nc2c(C)cccn12,x,u,8%,25µM*[quencher],x
COc1ccc(NC(=S)NCc2cccnc2)cc1,-12%,-13%,-8%,-12%,6
CN(C)c1nc(-c2ccc([N+](=O)[O-])cc2)cs1,7%,13µM*,10%,u,0
O=[N+]([O-])c1cccc(/C=N\N=C2c3ccccc3-c3ccccc32)c1O,-5%,5µM*,8%,u,-9
OCc1ccnc2c(O)cccc12,u,u,-6%,u,2
CC(=O)c1ccc2c(c1)N(CCCN(C)C)c1ccccc1S2,-1%[25.5 µM],x,x,x,2
Oc1ccccc1/C=N/Nc1ncc(Br)cn1,u,-6%,14%,-8%,0
OC[C@H]1OC(O)(CN2CCOCC2)[C@H](O)[C@@H]1O (some centres not stated),x,x,x,x,2
Cc1csc2nc(COC(=O)c3ccc(NC(=O)c4ccccc4Br)cc3)cc(=O)n12,x,-6%,-7%,-17%,x
N#CC1=C2SCC(O)(c3ccccc3)N2C(=O)CC1c1cccs1 (configuration not stated),9%,2%,1%,-11%,-7
COC(=O)/C(=C\C(=O)c1ccc([N+](=O)[O-])cc1)Nc1ccc(OC)cc1,-12%,3.2µM*,u,u,0
CCCSc1nc(O)c(C(c2ccc(OC)c(O)c2)c2c(O)nc(SCCC)n(C)c2=O)c(=O)n1C,-14%,4µM*,u,-16%,17
Fc1ccc(NC(=S)NCc2cccnc2)cc1,10%,5%,0%,8%,3
CNC(=O)Nc1cccc(-c2ccnc(C)n2)c1,0%,-4%,-4%,-7%,2
O=C1c2ccccc2C2=Nc3ccccc3SC(c3cccc(F)c3)C12 (configuration not stated),2%,13µM*,u,13µM*[quencher],-2
CCCCOc1ccc(C(=O)Nc2ccc(N3CCN(C(=O)C(C)C)CC3)cc2)cc1,u,2µM*,-1%,-26%,2
N/C(=N\O)c1cn(Cc2ccccc2Cl)c2ccccc12,x,x,x,x,-1
COc1ccc(C(=O)c2oc3ccccc3c2NC(=O)c2nc(SC)ncc2Cl)cc1Cl,x,-7%,-10%,-11%,x
N#CC1=C(S)N(c2ccc(F)cc2)C(c2cccs2)NC1=O (configuration not stated),-1%,u,u,-13%,7
